# This excerpt belongs to a sample that is enriched for hits.
# FBPA Giardia inh = inhibitors of Giardia lamblia fructose-1,6-bisphosphate aldolase; purified Giardia FBPA; actives 0.71% (n = 290,000); Potency, µM (top dose mostly 59.6 µM), for inactives: top-dose activity, negative = inhibition, hits mostly inhibitors; also: potency is read from the fitted curve at half-maximal effect; % is scaled to controls: 0 for no effect and ±100 for the full control effect; nearly all actives have a fitted effect of over 55% in size
# Target sequence (A8B2U2 whole entry, looked up): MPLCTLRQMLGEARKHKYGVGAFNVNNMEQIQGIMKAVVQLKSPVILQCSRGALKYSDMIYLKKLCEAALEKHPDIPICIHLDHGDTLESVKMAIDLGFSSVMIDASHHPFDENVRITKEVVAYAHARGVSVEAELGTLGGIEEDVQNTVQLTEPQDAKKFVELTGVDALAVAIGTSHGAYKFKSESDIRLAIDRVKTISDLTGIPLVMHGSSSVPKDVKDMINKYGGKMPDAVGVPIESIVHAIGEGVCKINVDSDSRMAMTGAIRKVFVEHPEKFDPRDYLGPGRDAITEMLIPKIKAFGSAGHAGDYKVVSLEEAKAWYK
#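 Giardia FBPA (40 nM reagent) was preincubated 10 min at RT with compound (up to 57.5 uM final), then substrate plus GAPDH/TPI/NAD/arsenate coupling system with diaphorase/resazurin was added; resorufin fluorescence (525/598 nm) was read after 20 min.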
# RE007 growth inh = less growth of the S. pombe RE007 Vpr strain. Potency, µM (titrated, usually from 92.2 µM), without a hit: at the highest dose activity change, negative = less growth, actives largely listed as inhibitors. AID 651644. S. pombe RE007 Vpr strain, BacTiter-Glo ATP luminescence, 24 h. actives 0.21% (n = 360,000); active = well fitted falling curve with a large enough effect; inconclusive = small, poorly fitted or top-dose-only effect; inactive = no such curve, though single readings can be large or run the other way; also: potency is read from the fitted curve at half-maximal effect; % is scaled to controls: 0 for no effect and ±100 for the full control effect; nearly all actives have a fitted effect of over 50% in size
#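 Fission yeast RE007 carrying one integrated HIV-1 vpr copy, seeded at OD 0.01 in PMG+AL medium with 23 nL pinned compound. Grown 24 h at 30 degrees; viability read by BacTiter-Glo luminescence after 5 min.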
# CHX counter = affects cycloheximide protein synthesis inhibition readout, counter-screen; max response, %; cell reporter, cycloheximide protein synthesis inhibition counterscreen; actives 12% (n = 300,000); AID 2314; in the data active = max response mostly above about 13%, no sharp cut-off; inactive = mostly below about 14%; also: read at 38.3 µM for the half of the compounds with a filed dose; 0% is about no effect
# LmPK inh = blocks Leishmania mexicana pyruvate kinase activity; Q27686; purified LmPK, Kinase-Glo ATP luminescence, 1 h; Potency, µM (titrated, usually from 57.5 µM), for inactives: at the highest dose activity change, negative = inhibition, actives largely listed as inhibitors; actives 0.37% (n = 290,000); AID 1721; also: potency is read from the fitted curve at half-maximal effect; % is scaled to controls: 0 for no effect and ±100 for the full control effect
#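 Purified LmPK (0.1 nM) with 0.5 mM PEP and 0.1 mM ADP in imidazole buffer pH 7.2 with MgCl2/KCl, 1 h at room temperature. ATP formed was read by luciferase luminescence and normalized to no-enzyme and uninhibited controls.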
# TbPYK inhibitor = blocks Trypanosoma brucei pyruvate kinase; Q57TT1; TbPYK enzyme, Kinase-Glo Plus ATP luminescence, 45 min; Potency, µM (top dose mostly 76.8 µM), for inactives: at the top dose activity, negative = inhibition, actives largely listed as inhibitors; actives 0.12% (n = 410,000); AID 624173; also: potency is read from the fitted curve at half-maximal effect; % is scaled to controls: 0 for no effect and ±100 for the full control effect; nearly all actives have a fitted effect of over 50% in size
#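 In this concentration-response screen, enzyme-free wells defined baseline while DMSO plates tracked drift. Each reaction combined TbPYK, substrate, compound and 130 uM ADP for 45 min at room temperature. Kinase-Glo Plus luminescence gave the signal.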
# Shiga toxin inh = Shiga toxin inhibition. inhibition, % at 38.7 µM. AID 2315. Vero cells, Shiga toxin protein synthesis inhibition reporter. actives 9.2% (n = 290,000); in the data active = inhibition mostly above about 28%, no sharp cut-off; inactive = mostly below about 43%; also: 0% is about no effect
# * marks the source's active call; other numbers are inactive results; ? = inconclusive; · = no result shown; ! = a repeat was not active; [ ] = remark or other dose. Unless noted, calls follow the shape of the dose curve; as a rule, active = well fitted curve in the direction sought with a large enough effect; inconclusive = small, poorly fitted or top-dose-only effect, or another doubt; inactive = no such curve, though single readings can be large; an effect the other way counts as inactive or inconclusive.
SMILES,FBPA Giardia inh,RE007 growth inh,CHX counter,LmPK inh,TbPYK inhibitor,Shiga toxin inh
C=CCOc1cccn2c(N(C=O)Cc3ccc(OC)cc3)c(CC)nc12,·,-8%[18.4 µM],·,·,0%,·
Cn1nc2c3ccccc3n(Cc3ccccc3)c2nc1=S,6%,2%,41*,1%,-3%,121*
Cc1ccc(C(=O)Nc2cccc(C(=O)NCc3ccco3)c2)cc1,-4%,14%,19*,-9%,1%,35*
CCN(CC(=O)Nc1ccc(C(=O)Nc2ccc(OC)cc2)cc1)Cc1nc2ccccc2c(=O)[nH]1,-16%,6%,10,3%,-10%,7
CC(=O)Nc1ccc(NC(=O)c2cc3c(=O)n(Cc4cccnc4)ccc3nc2C)cc1,·,·,·,·,-3%,·
CCCNC(=O)c1cc(-c2ccco2)on1,-3%,1%,49*,-6%,0%,120*
Cc1noc(C)c1-c1nccc(-n2ccnc2)n1,0%,·,·,·,·,·
CN(C)S(=O)(=O)c1ccc(C(=O)Nc2ccc3ncccc3c2)cc1,-5%,4%,32*,-2%,-4%,41*
O=C(C1CCCN(C2CC(=O)N(c3ccc(Cl)cc3)C2=O)C1)N1CCCC1 (stereo unspecified),·,5.6µM*,-3,3%,3%,-10
COc1ccnc(CSC(N)=Nc2ccc(F)cc2)c1,?,?,31*,0%,?,66*
Cc1cc(C(=O)Nc2ccncc2)ccc1[N+](=O)[O-],-1%,-10%,26*,-2%,0%,43
O=C(/C=C/c1ccccc1Cl)Nc1ccncc1,-9%,-9%,25*,-8%,-4%,67*
CS(=O)(=O)c1ccc2nc(NC(=O)c3ccccc3Cl)sc2c1,-25%,16%,15*,-6%,-5%,59*
O=C(Nc1ccc(Cl)cc1)N1CC=CCC1,2%,-9%,84*,-17%,-5%,109*
CC1(c2nnnn2Cc2ccccc2)CCC(=O)N1CCOc1ccccc1 (stereo unspecified),·,8%,·,·,7%,·
COC(=O)c1ccc(OCCCCN(C)Cc2ccccc2)cc1,?,-23%,-3,-1%,34%,·
C/C(=N\NC(=O)c1ccccc1O)c1cccc(NC(=O)c2ccccc2)c1,-4%,-1%,19*,0%,8%,42*
Cc1cccnc1NC(=O)CN1C(=O)c2ccccc2S1(=O)=O,·,-6%,·,·,1%,·
Cc1nc(C)c(-c2csc(Nc3cccnc3)n2)s1,0%,5%,34*,0%,0%,38*
C=C(C)[C@H]1CN[C@H](C(=O)O)[C@H]1CC(=O)O,0%,10%[18.4 µM],-5,·,-2%,47*!
COC(=O)NC(c1cccc(C)c1)[C@]1(C(C)=O)CCOC1=O (stereo partly specified),1%[12.9 µM],·,·,·,·,·
C=C(C)CSC1=C(C#N)C(c2ccccc2Cl)CC(=O)N1 (stereo unspecified),-11%,0%,0,4%,13µM*,-9
Nc1c(Br)cc(Br)c2cccnc12,·,·,-7,·,·,-8
Cc1ccc(S(=O)(=O)N2Cc3ccccc3CC2C(=O)NC(C)(C)C)cc1 (stereo unspecified),-4%,-10%,1,-1%,-5%,-2
CCOc1ccc(CN(C)CC(=O)Nc2ccc3c(c2)CCC3)cc1OC,-1%,-8%,-1,-2%,-10%,-7
SMILES,FBPA Giardia inh,RE007 growth inh,CHX counter,LmPK inh,TbPYK inhibitor,Shiga toxin inh
Cc1n[nH]c(=S)n(NC(=O)/C=C/C(=O)Nn2c(=S)[nH]nc(C)c2=O)c1=O,-15%,-9%,-1,-1%,-13%,-7
Cc1ccc2nc(NC(=O)COC(=O)c3ccc(Br)o3)sc2c1,-4%,-5%,23*,2%,-14%,133*
CCOC(=O)C1(Cc2ccc(Cl)cc2)CCN(C(=O)CCc2cnccn2)CC1,0%,-5%,-2,2%,-2%,14
Cc1nc2ccc(NC(=O)c3ccc(S(=O)(=O)N(C)C)cc3)cc2s1,1%,12%,12,12%,4%,15
CCS(=O)(=O)N1Cc2ccccc2CC1C(=O)Nc1nccs1 (stereo unspecified),-2%,4%,30*,-1%,-8%,25*
COc1ccc(/C=N/NC(=O)c2sc3nc(C)cc(C)c3c2N)cc1,1%,5%,8,0%,0%,20
N/C(CCS(=O)(=O)c1ccc(Cl)cc1)=N\OC(=O)c1ccccc1Cl,2%,5%,3,2%,-2%,-3

# Bioassay records as filed in PubChem BioAssay.
